HCMV inh = qHTS Assay for inhibitors of the human cytomegalovirus (HCMV); activity change, negative = inhibition, % at 57.5 µM; AID 1259415, 2018; HFF cells, HCMV-luciferase reporter, 72 h; active compounds read low; 410,000 tested, 4.5% active; in the data active = activity change below about -60%; inconclusive = no clear call, values can overlap the other calls; inactive = above about -39%
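Steps: HFFs plated, 16 h 37C; compounds added; HCMV-luciferase added to MOI 1 PFU/cell; 72 h 37C; OneGlo reagent, 5 min room temperature; luminescence read, normalized to controls.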
Lassa entry inh = qHTS for Inhibitors of binding or entry into cells for Lassa Virus; Lassa virus pseudotype entry inhibition, cell reporter; Potency, µM (series often up to 37.9 µM), without a hit: at the highest dose activity change, negative = inhibition, actives largely listed as inhibitors; 300,000 tested, 1.2% active; AID 540256, 2011; calls by dose curve; tested in HEK293 cells; note: potency is the fitted concentration of half-maximal effect; nearly all actives have a fitted effect of over 50% in size
HCV inhibitor = qHTS Assay for Inhibitors of Hepatitis C Virus (HCV); Huh7.5.1 HCVcc-Cre infection, luciferase reporter, 44 h; Potency, µM (highest dose often 41.8 µM), for inactives: at the highest dose activity change, negative = inhibition, most hits filed as inhibitors; 340,000 tested, 3.4% active; AID 651820, 2012; active = well fitted inhibition curve with a large enough effect; inconclusive = small, poorly fitted or top-dose-only effect, or another doubt; inactive = no such curve, though single readings can be large or run the other way; note: potency is the fitted concentration of half-maximal effect
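Reporter virus HCVcc-Cre (~0.5 moi) infects cells exposed to compound; seeding density 1,000 cells/well with 4 h settling beforehand. Luminescence, 15 sec read, taken 44 h post-infection following a 15 min RT substrate incubation.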
FMDV antiviral = High Throughput Screening for Foot and Mouth Disease Virus Antivirals | 410,000 tested, 1.2% active | AID 1159524, 2015 | FMDV antiviral cell-based qHTS | Potency, µM (doses to about 57.9 µM), for the others: at the top dose activity change, negative = inhibition, most hits filed as inhibitors; calls by dose curve; tested in HEK293T cells; note: read-out not given here; potency is the fitted concentration of half-maximal effect; nearly all actives have a fitted effect of over 45% in size
Marburg entry inh = qHTS for inhibitors of binding or entry into cells for Marburg Virus. Potency, µM (titrated, usually from 37.8 µM), inactives show top-dose activity change, negative = inhibition, most hits filed as inhibitors. Marburg virus pseudotyped entry inhibition, cell reporter. AID 540276, 2011. 300,000 tested, 1.8% active; calls by dose curve; tested in HEK293 cells; note: potency is the fitted concentration of half-maximal effect
An asterisk follows results filed as active; u = inconclusive; x = not tested or not shown; [ ] = remark or other dose. An excerpt weighted towards active compounds, which were near 7.9% of everything screened. % is set by controls: 0 for no effect and ±100 for the full control effect.

SMILES	HCMV inh	Lassa entry inh	HCV inhibitor	FMDV antiviral	Marburg entry inh
CCn1c2ccc(/C(C)=N\O)cc2c2cc(/C(C)=N\O)ccc21	5	0%	10µM*	-14%	-29%
COc1ccc(N(CC(=O)N/N=C/c2cccc(OC)c2OC)S(=O)(=O)c2ccccc2)cc1	-34	x	u	-25%	x
Cc1ccc(C)c(NC(=S)NCCc2c[nH]c3ccccc23)c1	-78*	u	u	2%	u
Cc1cc(NC(=O)CSc2nc3ccccc3c(=O)n2C2CCCC2)no1	-62*	u	-5%	-19%	u
Cc1ccc(C)n1-c1nn(S(=O)(=O)c2cccc3cccnc23)c2cccc(F)c12	-10	-17%	-2%	-1%	u
Cc1ccc2nc(-c3ccsc3)c(Nc3ccccc3C)n2c1	-14	-25%[46.1 µM]	x	u	-16%[46.1 µM]
Cc1ncc2c(c1CNC(=O)c1cncs1)CCN(C(=O)c1csc(-c3cccs3)n1)C2	x	x	x	-4%	x
O=C(NCC(c1ccco1)N1CCCC1)c1cc2cc(Cl)ccc2o1 (stereo not drawn)	-25	0%	13µM*	-1%	u
CC/C(=N\NC(=S)Nc1cc(C)ccc1C)c1ccc(OC(F)F)cc1	-26	u	13µM*	-7%	-4%
COc1ccccc1Nc1nc(NCc2ccco2)c2ccccc2n1	-99*	-20%	u	u	u
CCn1c2ccccc2c2cc(/C=N/n3cnnc3)ccc21	-24	-15%	7.9µM*	x	u
CN(C)CCOC1c2ccccc2CCc2ccc3ccccc3c21 (stereo not drawn)	u	u	u	u	5µM*
COC(=O)CC=C[C@@H](C)[C@H](OC)c1cc(OC)ccc1Br	x	x	x	x	3%[14.2 µM]
CCOC(=O)C1CCCN(C(=O)c2ccc3c(=O)n(Cc4ccccc4OC)c(=S)[nH]c3c2)C1 (stereo not drawn)	-94*	x	u	-9%	x
COc1ccc(CCNC(=O)COc2cc(O)c3c(c2)OC(C)(C)CC3=O)cc1	0	x	u	-16%	x
Cc1cc2nc(N3C(=O)CNC3=S)sc2cc1C	107	u	26%	-65%	u
O=C(Cn1ncc(N2CCOCC2)c(Cl)c1=O)c1ccc(Cl)cc1	-36	u	13%	u	u
COc1ccc(-c2cc3c(=O)n(CC(=O)Nc4ccc(Br)c(C)c4)ccn3n2)cc1OC	22	u	x	-12%	x
CCOC(=O)NN=C1C[C@@H](O)[C@@H](O)[C@@H]2[C@H]3C(=O)N(Cc4ccc5c(c4)OCO5)C(=O)[C@@H]3CC[C@H]12	x	x	x	x	-22%[14.2 µM]
COc1ccc(Br)cc1/C=C/c1ccc2cccc(O)c2n1	4	-20%[46.1 µM]	u	-15%	-1%[46.1 µM]
COc1ccc(CN2CCCC(C(=O)c3ccc(Cl)cc3)C2)cc1Cn1cccn1 (stereo not drawn)	-9	10µM*	10µM*	-14%	2.8µM*
COc1ccccc1NC(=O)COC(=O)Cc1c[nH]c2ccccc12	170	11µM*	u	-25%	-2%
COc1ccc(-c2csc(NC(=O)CSCc3c(C)noc3C)n2)cc1OC	-13	11µM*	u	40µM*	u
CC1CCN(CCCCOc2ccc(C(=O)c3ccccc3)cc2)CC1	8	16µM*	u	-16%	u
Cn1c2ccc(F)cc2c2nc3ccccc3nc21	155	13%[46.1 µM]	u	15%	u
SMILES	HCMV inh	Lassa entry inh	HCV inhibitor	FMDV antiviral	Marburg entry inh
Cc1ccc(C(=O)NNC(=O)c2ccccc2OCc2c(C)noc2C)cc1	2	6%	1%	7%	3.5µM*
O=C(NCC1Cc2cccc(-c3cnccn3)c2O1)c1ccc(F)c(Cl)c1 (stereo not drawn)	x	x	x	-6%	x
CCOC(=O)C1=NN(c2ccccc2)C(=O)/C1=C\c1ccc(N(C)C)cc1	-11	-1%	11%	18µM*	-3%
CC(=O)OCCNc1cc(Sc2nc3ccccc3[nH]2)c2nonc2c1[N+](=O)[O-]	27	0%	u	35µM*	24%
CN(CCc1ccccc1)C(=O)c1ccc(NC(=O)Cc2ccc(NC(=O)C3CCCN(C(=O)C4CC4)C3)cc2)cc1 (stereo not drawn)	-21	x	u	u	x
CCc1nn2c(-c3ccco3)ccnc2c1-c1ccccc1	8	-3%[46.1 µM]	x	29%	u
Cc1cc2c(n1-c1ccc(C(=O)NCc3cccc(Br)c3)cc1)CCC(C)C2 (stereo not drawn)	u	u	x	19%	x
CCOC(=O)c1c(NC(=O)c2ccc(S(=O)(=O)N(CC(C)C)CC(C)C)cc2)sc2c1CCN(CC)C2	-30	u	x	-17%	x
CCS(=O)(=O)c1nc(S(=O)(=O)c2ccc(C)cc2)c(NCc2ccccc2Cl)s1	6	-16%[46.1 µM]	x	15%	u
CC(=O)NCc1ccc(C(=O)CCl)cc1	-23	-8%[46.1 µM]	u	32µM*	18%[46.1 µM]
CN(CC(=O)NCC1CCCCC1)S(=O)(=O)c1ccc(F)cc1	-63*	0%[46.1 µM]	-2%	-4%	-6%[46.1 µM]
CC1(C)CC(=O)C=C(c2ccc(-c3cnc4ccccc4c3)cc2)C1=O	-71*	x	x	-36%	x
Cc1noc(C)c1CSCC(=O)Nc1nc(-c2ccc(F)c(F)c2)cs1	-39	u	13µM*	18µM*	u
COc1ccc(NC(=S)N(CCCN2CCCCC2)Cc2cccs2)cc1	u	-5%	-17%	20%	u
O=C(NC1=NCCS1)c1csc2ccccc12	243	u	7.1µM*	48%	-1%
COc1cc(C(N)=O)cc(Br)c1OCc1ccccc1	u	-17%	u	-9%	1%
Cn1ncc(Cl)c1C(=O)N1CCN(S(=O)(=O)c2cccs2)CC1	39	10%	25%	-12%	-3%
C=CCc1ccc(OCCCN2CCCC(C)C2)c(OC)c1 (stereo not drawn)	32	-20%	25µM*	-4%	u
COc1ccc(-c2c[n+]3c(n2-c2ccccc2)CCCCC3)cc1	-96*	-23%	4%	u	u
CN(Cc1ccccc1)C(=O)c1ccc(NC(=O)Cc2ccc(NC(=O)C3CCCN(S(=O)(=O)c4cccc([N+](=O)[O-])c4)C3)cc2)cc1 (stereo not drawn)	4	x	13µM*	-29%	x
Cc1cc(C)cc(NC(=O)c2cnn(-c3ccc(C)c(C)c3)c2C2CCNCC2)c1	-93*	u	x	-17%	x
CN1CCc2nc(SCC(=O)Nc3ccc(OC(F)(F)F)cc3)c(C#N)c(-c3cccs3)c2C1	-39	5%	13µM*	2%	u
COc1cc(Br)cc(/C=C/c2ccc3cccc(O)c3n2)c1OC	-17	x	-11%	-19%	x
CCOc1c(Br)cc(C(N)=O)cc1OCc1ccccc1	-10	12µM*	u	21%	u
ClCCN(CCCl)c1ccc(C2=NCCc3ccccc32)cc1	-74*	u	u	u	u
COc1cc(CN=C(C)c2c(O)n(C3CCCCC3)c(=O)[nH]c2=O)cc(OC)c1	65	u	10µM*	u	-27%[46.1 µM]
Cc1ccc(O)c(Nc2nc3ccccc3c3nncn23)c1	5	11%[46.1 µM]	x	-19%	11%[46.1 µM]

Bioassay records: PubChem, National Center for Advancing Translational Sciences (NCATS)
